About 7,900 targets were measured; listed, in parts, are those with a hit and a random draw of the rest. About 0.6% of all pairs of compound and target were hits. Unmarked numbers belong to inactive results.

UniProt Q9NVC6, sequence (Q9NVC6 whole entry, looked up): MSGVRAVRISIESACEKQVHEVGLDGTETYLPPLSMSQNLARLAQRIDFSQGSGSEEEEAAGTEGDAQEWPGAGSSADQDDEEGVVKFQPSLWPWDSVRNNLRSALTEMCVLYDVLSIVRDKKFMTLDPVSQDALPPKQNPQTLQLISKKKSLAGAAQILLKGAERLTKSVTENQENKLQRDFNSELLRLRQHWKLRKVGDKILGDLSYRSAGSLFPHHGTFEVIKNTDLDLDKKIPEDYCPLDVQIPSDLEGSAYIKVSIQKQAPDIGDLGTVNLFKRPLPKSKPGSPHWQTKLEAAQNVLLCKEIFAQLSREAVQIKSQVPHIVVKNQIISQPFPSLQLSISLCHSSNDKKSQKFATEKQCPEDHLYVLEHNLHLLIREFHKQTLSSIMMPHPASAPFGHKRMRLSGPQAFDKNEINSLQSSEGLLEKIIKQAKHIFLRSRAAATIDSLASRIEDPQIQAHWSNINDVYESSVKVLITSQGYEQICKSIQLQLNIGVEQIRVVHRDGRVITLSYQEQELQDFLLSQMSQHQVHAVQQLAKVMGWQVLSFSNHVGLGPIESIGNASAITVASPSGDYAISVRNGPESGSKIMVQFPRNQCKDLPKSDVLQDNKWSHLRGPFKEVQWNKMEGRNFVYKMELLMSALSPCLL
UniProt Q6P9B9, sequence (Q6P9B9 whole entry, looked up): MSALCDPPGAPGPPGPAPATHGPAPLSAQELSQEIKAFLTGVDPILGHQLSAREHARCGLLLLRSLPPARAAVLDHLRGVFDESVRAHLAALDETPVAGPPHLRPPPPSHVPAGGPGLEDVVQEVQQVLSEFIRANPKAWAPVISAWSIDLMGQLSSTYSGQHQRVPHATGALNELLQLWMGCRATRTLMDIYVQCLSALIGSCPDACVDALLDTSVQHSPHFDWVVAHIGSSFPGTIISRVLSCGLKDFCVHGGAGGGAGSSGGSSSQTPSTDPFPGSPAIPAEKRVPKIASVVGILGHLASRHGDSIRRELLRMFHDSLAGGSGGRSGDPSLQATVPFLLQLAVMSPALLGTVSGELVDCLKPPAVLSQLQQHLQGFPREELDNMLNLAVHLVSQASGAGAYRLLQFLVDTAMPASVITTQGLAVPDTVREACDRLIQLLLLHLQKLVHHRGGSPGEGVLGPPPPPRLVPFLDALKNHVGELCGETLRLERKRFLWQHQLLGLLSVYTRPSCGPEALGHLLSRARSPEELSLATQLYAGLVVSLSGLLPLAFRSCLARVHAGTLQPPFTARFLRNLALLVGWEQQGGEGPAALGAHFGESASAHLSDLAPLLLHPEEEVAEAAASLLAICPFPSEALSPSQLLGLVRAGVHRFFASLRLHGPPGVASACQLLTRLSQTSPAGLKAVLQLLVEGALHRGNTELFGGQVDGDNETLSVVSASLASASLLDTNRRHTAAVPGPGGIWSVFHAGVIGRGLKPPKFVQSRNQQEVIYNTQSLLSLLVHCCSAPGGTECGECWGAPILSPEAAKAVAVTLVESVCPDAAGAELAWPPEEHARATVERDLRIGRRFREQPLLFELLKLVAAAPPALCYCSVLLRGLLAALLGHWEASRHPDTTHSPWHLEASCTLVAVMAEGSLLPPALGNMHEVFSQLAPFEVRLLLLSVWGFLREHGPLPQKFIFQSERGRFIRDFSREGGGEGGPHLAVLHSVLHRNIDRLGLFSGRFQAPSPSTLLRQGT
UniProt P27816, sequence (P27816 whole entry, looked up): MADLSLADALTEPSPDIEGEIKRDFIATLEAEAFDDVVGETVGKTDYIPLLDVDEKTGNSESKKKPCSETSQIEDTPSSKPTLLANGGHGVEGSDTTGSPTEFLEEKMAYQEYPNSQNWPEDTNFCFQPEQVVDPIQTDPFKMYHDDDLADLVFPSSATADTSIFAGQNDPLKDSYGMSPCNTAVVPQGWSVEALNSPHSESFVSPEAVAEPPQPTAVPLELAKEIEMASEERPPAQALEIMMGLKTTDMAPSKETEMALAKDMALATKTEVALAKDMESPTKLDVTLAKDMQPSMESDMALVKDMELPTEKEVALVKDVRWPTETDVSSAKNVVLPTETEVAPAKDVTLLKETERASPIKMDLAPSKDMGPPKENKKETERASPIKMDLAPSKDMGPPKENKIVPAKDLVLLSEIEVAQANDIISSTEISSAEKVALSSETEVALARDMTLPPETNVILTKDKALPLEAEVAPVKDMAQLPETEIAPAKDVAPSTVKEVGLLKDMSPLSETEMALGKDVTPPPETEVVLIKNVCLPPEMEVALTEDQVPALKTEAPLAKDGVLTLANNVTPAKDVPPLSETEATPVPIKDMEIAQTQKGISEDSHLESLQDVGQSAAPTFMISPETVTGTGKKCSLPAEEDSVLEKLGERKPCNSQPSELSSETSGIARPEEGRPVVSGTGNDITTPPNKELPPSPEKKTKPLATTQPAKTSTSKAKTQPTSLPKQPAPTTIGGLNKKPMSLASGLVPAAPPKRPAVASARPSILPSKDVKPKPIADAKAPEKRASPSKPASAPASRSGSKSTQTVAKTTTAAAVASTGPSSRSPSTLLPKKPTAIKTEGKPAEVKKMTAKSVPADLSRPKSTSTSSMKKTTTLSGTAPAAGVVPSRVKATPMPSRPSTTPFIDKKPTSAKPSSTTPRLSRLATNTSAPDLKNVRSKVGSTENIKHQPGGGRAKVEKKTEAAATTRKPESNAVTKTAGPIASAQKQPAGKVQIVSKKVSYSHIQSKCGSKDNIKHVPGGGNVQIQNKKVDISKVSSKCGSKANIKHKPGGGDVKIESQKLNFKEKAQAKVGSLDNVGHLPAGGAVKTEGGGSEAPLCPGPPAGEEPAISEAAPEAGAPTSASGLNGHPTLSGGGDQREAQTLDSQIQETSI
UniProt Q8WYH8, sequence (Q8WYH8 whole entry, looked up): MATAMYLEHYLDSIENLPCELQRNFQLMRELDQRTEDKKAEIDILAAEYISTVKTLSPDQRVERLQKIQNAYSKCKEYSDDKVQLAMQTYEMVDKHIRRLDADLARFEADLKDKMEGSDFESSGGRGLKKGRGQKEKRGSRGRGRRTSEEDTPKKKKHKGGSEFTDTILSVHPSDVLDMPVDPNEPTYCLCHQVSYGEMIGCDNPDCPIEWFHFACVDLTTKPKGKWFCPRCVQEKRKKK
UniProt P08514, sequence (P08514 whole entry, looked up): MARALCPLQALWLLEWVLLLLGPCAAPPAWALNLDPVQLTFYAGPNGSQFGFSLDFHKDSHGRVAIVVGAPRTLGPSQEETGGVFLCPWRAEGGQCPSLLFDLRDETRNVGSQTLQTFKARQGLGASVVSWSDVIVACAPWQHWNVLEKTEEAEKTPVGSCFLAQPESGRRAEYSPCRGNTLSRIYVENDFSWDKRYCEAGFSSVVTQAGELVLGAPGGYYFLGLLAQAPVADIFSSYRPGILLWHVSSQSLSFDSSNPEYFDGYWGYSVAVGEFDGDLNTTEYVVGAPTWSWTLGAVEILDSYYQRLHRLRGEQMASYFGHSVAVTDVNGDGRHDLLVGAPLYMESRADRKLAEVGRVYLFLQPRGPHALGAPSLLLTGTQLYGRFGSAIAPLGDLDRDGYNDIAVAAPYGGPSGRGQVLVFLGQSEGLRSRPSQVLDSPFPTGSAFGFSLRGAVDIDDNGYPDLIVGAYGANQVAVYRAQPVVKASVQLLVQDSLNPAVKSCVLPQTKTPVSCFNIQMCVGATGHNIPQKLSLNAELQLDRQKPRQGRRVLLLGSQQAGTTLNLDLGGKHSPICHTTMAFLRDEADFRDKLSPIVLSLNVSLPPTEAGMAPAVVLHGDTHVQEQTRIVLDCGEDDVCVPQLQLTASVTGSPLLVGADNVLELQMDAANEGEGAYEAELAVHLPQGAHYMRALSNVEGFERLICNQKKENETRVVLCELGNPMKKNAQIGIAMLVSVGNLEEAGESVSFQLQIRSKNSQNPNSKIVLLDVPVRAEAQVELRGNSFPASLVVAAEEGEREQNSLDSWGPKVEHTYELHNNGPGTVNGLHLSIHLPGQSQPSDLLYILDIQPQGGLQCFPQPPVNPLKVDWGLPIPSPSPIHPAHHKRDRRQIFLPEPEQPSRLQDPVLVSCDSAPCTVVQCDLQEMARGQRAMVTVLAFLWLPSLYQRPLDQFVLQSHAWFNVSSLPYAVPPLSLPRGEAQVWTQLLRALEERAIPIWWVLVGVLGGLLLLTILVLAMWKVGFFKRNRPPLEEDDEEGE
UniProt Q86X29, sequence (Q86X29 whole entry, looked up): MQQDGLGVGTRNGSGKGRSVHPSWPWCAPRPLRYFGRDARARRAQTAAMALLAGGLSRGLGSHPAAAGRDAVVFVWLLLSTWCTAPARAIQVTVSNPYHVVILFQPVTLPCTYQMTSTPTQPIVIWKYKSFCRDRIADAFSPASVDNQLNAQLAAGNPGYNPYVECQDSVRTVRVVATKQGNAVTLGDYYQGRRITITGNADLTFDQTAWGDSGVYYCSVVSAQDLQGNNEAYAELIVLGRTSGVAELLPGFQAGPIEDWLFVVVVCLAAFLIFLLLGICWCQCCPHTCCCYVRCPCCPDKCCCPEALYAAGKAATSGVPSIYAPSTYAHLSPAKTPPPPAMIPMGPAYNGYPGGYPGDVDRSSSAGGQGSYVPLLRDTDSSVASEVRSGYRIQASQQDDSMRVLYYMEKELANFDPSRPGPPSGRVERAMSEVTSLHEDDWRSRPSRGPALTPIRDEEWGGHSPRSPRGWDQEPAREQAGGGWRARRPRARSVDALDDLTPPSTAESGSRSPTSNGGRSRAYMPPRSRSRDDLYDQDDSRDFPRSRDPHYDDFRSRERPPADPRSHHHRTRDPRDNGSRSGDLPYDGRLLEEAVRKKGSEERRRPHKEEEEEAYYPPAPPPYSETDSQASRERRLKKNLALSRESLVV
UniProt Q9NX70, sequence (Q9NX70 whole entry, looked up): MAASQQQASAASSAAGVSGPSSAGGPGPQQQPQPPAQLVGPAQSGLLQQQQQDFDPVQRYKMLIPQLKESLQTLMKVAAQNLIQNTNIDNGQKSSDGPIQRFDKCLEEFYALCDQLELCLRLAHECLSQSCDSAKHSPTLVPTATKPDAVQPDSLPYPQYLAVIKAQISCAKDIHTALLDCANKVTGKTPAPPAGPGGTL

Compound in the first test: Cn1cc(-c2ccc3nnc(C(F)(F)c4ccc5ncccc5c4)n3n2)cn1
The experiment in a line: log2 fold change, soluble protein after heating vs DMSO (PISA); higher = thermal stabilisation; K562 cells, 10 uM, 30 min; active = over 0.2 and 3.5 SD of the protein, either way, in both replicates (recomputed). Summed up: (§1)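 Values are thermal stability changes relative to control samples and are taken from duplicates. They are stated as log2 fold changes. Before quantification by TMTpro 16plex LC-MS/MS with equalised channel sums, K562 cells at 2×10^6 cells/mL were treated with 10 μM compound for 30 min, heated in aliquots for 3 min across 48°C-58°C, pooled, extracted in PBS with 0.5% NP-40 at 4°C, and centrifuged at 21,000xg for 90 min to give the soluble supernatant.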
As to INTS5 (UniProt Q6P9B9), the log2 fold change was -0.003. Still for that read-out and setting: for ITGA2B (UniProt P08514) the value was -0.051. On the same count and under the same terms, the figure for KIF21A (UniProt H0YI78) is 0.134; for MAPK11 (UniProt Q15759) it is -0.024.

With LUM (UniProt P51884), the log2 fold change was -0.075. Still for that read-out and setting: for IGFBP6 (UniProt P24592) the value was 0.006; for MAML1 (UniProt Q92585), -0.009; for LDLRAP1 (UniProt Q5SW96), 0.14. Same read-out and setting: the figure for LRFN1 (UniProt Q9P244) is 0.011; for ITPRID2 (UniProt P28290) it is -0.032. Same read-out and setting: the figure for MAP2K5 (UniProt Q13163) is 0; for IKZF1 isoform 2 (UniProt Q13422) it is 0.015; for LRRCC1 (UniProt Q9C099) it is 0.063. For the target KIZ (UniProt Q2M2Z5), the log2 fold change is 0.196.

For the target MAP4 isoform 5 (UniProt P27816), the log2 fold change was -0.037. On the same count and under the same terms, the figure for MED17 (UniProt Q9NVC6) is -0.069.

Compound in a further test: Cn1cncc1[C@@](N)(c1ccc(Cl)cc1)c1ccc2c(c1)c(-c1cccc(Cl)c1)cc(=O)n2C [tipifarnib]
Described as above. Summed up:
as §1
With INTS5 (UniProt Q6P9B9), the log2 fold change was -0.145. For the target ITGA2B (UniProt P08514), the log2 fold change is 0.073. In the case of MAP4K2 (UniProt Q12851), the log2 fold change is -0.048. Take LYN isoform 2 (UniProt P07948): the log2 fold change was 0.075. The same measure, in the same setting: the figure for ING5 (UniProt Q8WYH8) is 0.045. IKZF1 (UniProt R9R4D9): the log2 fold change was -0.119.

With MAP3K20 isoform 2 (UniProt Q9NYL2), the log2 fold change is 0.138.

As for MAPRE3 isoform 2 (UniProt Q9UPY8), the log2 fold change was 0.201. In the case of MED29 (UniProt Q9NX70), the log2 fold change was 0.169. Turning to MARCHF3 (UniProt Q86UD3), the log2 fold change is 0.001.

With MAGED1 isoform 2 (UniProt Q9Y5V3), the log2 fold change is -0.104. Still for that read-out and setting: the figure for LUM (UniProt P51884) is 0.055. The same measure, in the same setting: the figure for IGFBP3 isoform 2 (UniProt P17936) is -0.087. For LRFN1 (UniProt Q9P244), the log2 fold change is -0.026. Still for that read-out and setting: the figure for LSR isoform 3 (UniProt Q86X29) is 0.101.

With ITPRID2 (UniProt P28290), the log2 fold change is -0.056.

Consider KIZ (UniProt Q2M2Z5), for which the log2 fold change was 0.217. Same read-out and setting: for MAP4 isoform 5 (UniProt P27816) the value was 0.066. On to MED17 (UniProt Q9NVC6), for which the log2 fold change is 0.077.

Compound in a further test: FC(F)(F)c1ccc(/C=C/c2nc(COc3ccc(CCCCn4ccnn4)cc3)co2)cc1 [mubritinib]
Described as above. Summed up:
as §1
For MAP4K4 isoform 6 (UniProt O95819), the log2 fold change is 0.02. Same read-out and setting: for INTS5 (UniProt Q6P9B9) the value was 0.23; for KIF1B isoform 3 (UniProt O60333), 0.168; for ING5 (UniProt Q8WYH8), 0.206. MAP3K20 isoform 2 (UniProt Q9NYL2): the log2 fold change is -0.134. The same measure, in the same setting: for MED29 (UniProt Q9NX70) the value was -0.136; for LOX (UniProt P28300), -0.017. With ILF3 (UniProt Q12906), the log2 fold change is -0.074. The same measure, in the same setting: for LEPROT (UniProt O15243) the value was 0.041; for LSR isoform 3 (UniProt Q86X29), 0.435; for IKZF1 isoform 2 (UniProt Q13422), -0.024.

LIN52 (UniProt Q52LA3): the log2 fold change was -0.117.

Take MAP4 isoform 5 (UniProt P27816): the log2 fold change is 0.027. Take MED17 (UniProt Q9NVC6): the log2 fold change was 0.015.

These data come from the supplement of paper PMC10849652.
